Each compound was assayed against Pro-neuregulin-1, membrane-bound isoform (Homo sapiens) (UniProt Q02297) (assay: NRG1 binders on small-molecule microarrays, primary screen, psychiatric disease protein project, biochemical, small-molecule microarray, fluorescence 635/667 (AID 1075;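 also: score combines 667 nm spot fluorescence with signal to noise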)). Details: NRG1 binding, 635 nm fluorescence, higher = more signal.
Chain of Pro-neuregulin-1, membrane-bound isoform (Homo sapiens) (Q02297 whole entry, looked up, canonical isoform): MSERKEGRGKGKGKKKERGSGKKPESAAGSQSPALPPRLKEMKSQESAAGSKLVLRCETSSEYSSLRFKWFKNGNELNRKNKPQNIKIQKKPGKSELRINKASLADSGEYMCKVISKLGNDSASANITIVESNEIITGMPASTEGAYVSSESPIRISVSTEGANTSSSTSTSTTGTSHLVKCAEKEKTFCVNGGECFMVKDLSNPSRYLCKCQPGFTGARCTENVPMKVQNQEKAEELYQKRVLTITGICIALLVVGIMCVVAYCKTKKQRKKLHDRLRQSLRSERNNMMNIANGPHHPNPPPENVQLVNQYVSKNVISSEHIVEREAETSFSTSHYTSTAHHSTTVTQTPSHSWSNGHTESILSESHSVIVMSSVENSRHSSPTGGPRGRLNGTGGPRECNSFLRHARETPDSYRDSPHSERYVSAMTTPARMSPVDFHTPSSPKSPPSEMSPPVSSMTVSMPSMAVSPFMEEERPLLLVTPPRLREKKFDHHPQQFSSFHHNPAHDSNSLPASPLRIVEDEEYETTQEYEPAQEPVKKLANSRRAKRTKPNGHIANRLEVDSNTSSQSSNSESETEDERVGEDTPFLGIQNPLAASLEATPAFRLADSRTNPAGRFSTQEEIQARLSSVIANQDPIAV
`CCOC(=O)NN=C1C[C@@H](O)[C@@H](O)[C@@H]2[C@@H]3C(=O)N([C@@H](C)c4ccccc4)C(=O)[C@@H]3CC[C@@H]12` gave a composite z-score of -0.133.
`COC(=O)[C@@H]1CC[C@H](C)[C@@H](c2ccc(C)cc2)N1C(=O)c1ccc(C=NO[C@@H](C)c2cn([C@H](CO)Cc3ccccc3)nn2)cc1` gave a composite z-score of 0.327.
For `O=C1CCCC=C1C(O)CCOC(c1ccccc1)(c1ccccc1)c1ccccc1` (stereo not given), the composite z-score was -0.229.
`COC(=O)CC=C[C@@H](C)[C@@H]1C=C[C@H](O)[C@@H](CO)O1` showed a composite z-score of -0.196.
`C[C@@H](ON=C1[C@H]2CCn3c(=O)n(-c4ccccc4)c(=O)n3[C@H]2[C@H](O)[C@@H]2O[C@H]12)c1cn([C@@H]2COC[C@H]2O)nn1` showed a composite z-score of 0.406.
`CO[C@@H]1COC(=O)[C@H](CCSC)NC(=O)CC=C[C@@H](C)COC(=O)CCC[C@H]1C` was tested, and the composite z-score was -1.28.
With `COc1cccc([C@@H]2Oc3ccc(OC)cc3C(=O)[C@H]2O)c1` the composite z-score was 0.788.
For `C=CC1=C[C@H](O)[C@@H]2O[C@@H]2C12OCCCO2`, the composite z-score was 0.122.
Work on `CCOC(=O)NN=C1C[C@@H](O)[C@@H](O)[C@@H]2[C@@H]3C(=O)N(Cc4ccccc4)C(=O)[C@@H]3CC[C@H]12` yielded a composite z-score of -0.0283.
Work on `COC(=O)[C@@H]1CC[C@H](C)[C@@H](c2ccc(C)cc2)N1C(=O)c1ccc(C=NO[C@H](C)c2cn([C@H](CO)Cc3ccccc3)nn2)cc1` yielded a composite z-score of -0.0294.
`COc1cc(O)c(C(=O)C=Cc2ccc3c(c2)OCO3)c(OC)c1` was tested, and the composite z-score was -0.288.
Work on `CCOC(=O)[C@H](CC(C)C)NC(=O)CCC1CC(OC(=O)NCc2cccc3ccccc23)CC2(CCCC(COC(=O)NCC3CCCCC3)O2)O1` (stereo not given in full) yielded a composite z-score of 0.589.
`Cc1cc2c(c(=O)o1)[C@@H](O)[C@H]1O[C@H]1C2=O` showed a composite z-score of -0.167.
`Cc1ccc(S(=O)(=O)NC(CCc2ccccc2)CC(=O)C(C)(C)C)cc1` (stereo not given) showed a composite z-score of 0.132.
Compound `C[C@@H](c1ccccc1)N1C(=O)[C@H]2[C@H]3[C@H](O)[C@H](O)CC(=NO[C@@H]4O[C@H](CO)[C@@H](O)[C@H](O)[C@H]4O)[C@@H]3CC[C@H]2C1=O` has a composite z-score of -0.319.
In the case of `CCN1C(=O)[C@@H]2[C@H]3C(=CC[C@@H]2C1=O)C1(OCCCO1)[C@H]1O[C@H]1[C@H]3O`, the composite z-score is reported as 0.692.
`CCOC(=O)[C@H](CC(C)C)NC(=O)CCC1CC(OC(=O)NCc2cccc3ccccc23)CC2(CCCC(COC(=O)NCCCN3CCCC3=O)O2)O1` (stereo not given in full) showed a composite z-score of 0.466.
`CC(=O)OC[C@H]1OC(ON=CC[C@@H]2C=C[C@H](OC(C)=O)[C@@H](COC(C)=O)O2)[C@H](OC(C)=O)[C@@H](OC(C)=O)[C@@H]1OC(C)=O` (stereo not given in full) showed a composite z-score of -0.555.
In the case of `COc1ccc(O[C@@H]2[C@H](O)CO[C@@H]2C=Cc2ccccc2)cc1`, the composite z-score is reported as 0.46.
For `O=C1[C@H]2[C@H]3[C@H](O)[C@H](O)CC(=NOC[C@@H](O)COCc4ccco4)[C@H]3CC[C@H]2C(=O)N1C[C@@H]1CCCO1`, the composite z-score was -0.285.
`CC(C)=CCCC(C)=CCON=C1C[C@@H](O)[C@@H](O)[C@@H]2[C@@H]3C(=O)N(C(C)(C)C)C(=O)[C@@H]3CC[C@@H]12` showed a composite z-score of -0.0925.
In the case of `C#CCCCON=C1C[C@@H](O)[C@@H](O)[C@@H]2[C@@H]3C(=O)N(CCC(=O)OCC)C(=O)[C@@H]3CC[C@H]12`, the composite z-score is reported as 0.64.
For `C[C@H]1CC[C@H]2C(=O)O[C@H](COc3ccc(C(C)(C)C)cc3)CN2[C@@H]1c1ccc(Br)cc1`, the composite z-score was 0.724.
Work on `CC(C)=CCCC(C)=CCON=C1C[C@@H](O)[C@@H](O)[C@@H]2[C@@H]3C(=O)N(c4cccc(Oc5ccccc5)c4)C(=O)[C@@H]3CC[C@@H]12` yielded a composite z-score of 0.938.
`COc1ccc(O[C@H]2C=C[C@@H](c3ccccc3)O[C@@H]2COC(=O)CCC(C)=NOC(C)CN2CCCc3nc(C)c(C)cc32)cc1` (stereo not given in full) showed a composite z-score of 0.858.
`COC(=O)[C@H](C)NC(=O)CCC1CC(OC(=O)NCc2cccc3ccccc23)CC2(CCCC(COC(=O)NCC(c3ccccc3)c3ccccc3)O2)O1` (stereo not given in full) showed a composite z-score of 0.917.
With `C=COC[C@@H]1CN2[C@@H](CC[C@@H](C)[C@@H]2c2ccc(Br)cc2)C(=O)O1` the composite z-score was -0.0605.
Work on `CCOC(=O)[C@H](CC(C)C)NC(=O)CCC1CC(OC(=O)NCc2cccc3ccccc23)CC2(CCCC(COC(=O)NCCC(C)C)O2)O1` (stereo not given in full) yielded a composite z-score of -0.0205.
In the case of `CCOC(=O)[C@H](Cc1ccccc1)NC(=O)CCC1CC(OC(=O)NCCc2ccc(F)cc2)CC2(CCCC(COC(=O)NCCc3ccccc3OC)O2)O1` (stereo not given in full), the composite z-score is reported as 0.729.
`CO[C@H](C1CCCCC1)[C@H](C)C=CCC(=O)OCCCc1ccccc1` was tested, and the composite z-score was -0.137.
